Compound activity (PubChem BioAssay)
Nrf2 block = blocks Nrf2 signaling; A549 ARE-Fluc reporter, luciferase luminescence, 18-24 h; hit rate 2.1% among 360,000; Potency, µM (doses to about 46 µM), inactives show at the top dose activity change, negative = inhibition, most hits filed as inhibitors; also: % is scaled to controls: 0 for no effect and ±100 for the full control effect; nearly all actives have a fitted effect of over 60% in size
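Nrf2 activity is the BugLite luminescence, read 15 min after reagent at room temperature, following CellTiter-Fluor cytotoxicity readout (30 min, 37C). Compound titrations were applied for 18-24 h to 5000 A549 ARE_Fluc cells/well in 5% FBS OPTI-MEM.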
A549 viability = counter-screen for Nrf2 inhibitors: cytotoxicity in A549 cells. A549 ARE-Fluc cells, CellTiter-Fluor viability, 18-24 h. Potency, µM (top dose mostly 46 µM), for the others: top-dose activity change, negative = cytotoxicity, most hits filed as inhibitors. hit rate 0.16% among 390,000. AID 504648; also: % is scaled to controls: 0 for no effect and ±100 for the full control effect
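A549 ARE-Fluc cells in 5% FBS OPTI-MEM, 5000 cells/well, rested 2 h then exposed to compounds in concentration-response for 18-24 h at 37 °C. Viability by CellTiter-Fluor fluorescence (Ex 405/Em 525) after 30 min; luciferase luminescence (BugLite, 15 min, RT) read afterwards.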
ELG1 DNA repair = ELG1-dependent DNA repair inhibition; HEK293T ELG1-luciferase reporter, luminescence, 16 h; DNA damage induced by 5-fluorouridine; Potency, µM (highest dose often 46.1 µM), for inactives: at the top dose activity change, negative = inhibition, usual class: inhibitors; hit rate 2.3% among 330,000; AID 504467; also: % is scaled to controls: 0 for no effect and ±100 for the full control effect; nearly all actives have a fitted effect of over 55% in size
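Quantitative HTS, concentration-response format. 2,000 cells/well co-treated with 5-fluorouridine and compound, 16 hr in 5% CO2 at 37 °C; ONE-Glo luminescence read after 30 min.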
Nrf2 activator = activators of Nrf2 (ARE) signaling; Potency, µM (highest dose often 46.1 µM), for the others: at the highest dose activation, usual class: activators; hit rate 0.31% among 410,000; AREc32 ARE-luciferase reporter (MCF7-derived line), luminescence, 24 h; also: % of control where 0% means no effect; nearly all actives have a fitted effect of over 65% in size
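Steps: seed AREc32_Fluc cells (1000/well, 5% FBS OPTI-MEM); incubate overnight at 37 deg C; add 23 nL compound; incubate 24 hr; add Steady-Glo; hold 30 min RT; read luminescence.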
Numbers without * were called inactive; u = inconclusive; x = no result shown; ! = not confirmed by another sample; [ ] = dose if it differs, or a comment. The list is not random: actives were taken first. Their share in the collection is about 3.7%. Calls follow the shape of the dose curve; as a rule, active = well fitted curve in the direction sought with a large enough effect; inconclusive = small, poorly fitted or top-dose-only effect, or another doubt; inactive = no such curve, though single readings can be large; an effect the other way counts as inactive or inconclusive. Potency is read from the fitted curve at half-maximal effect.

SMILES | Nrf2 block | A549 viability | ELG1 DNA repair | Nrf2 activator
COc1cc(N)c(Cc2nccc3cc(OC)c(OC)cc23)cc1OC | -2% | -18% | u | 0%[9.22 µM]
Cc1cc(-c2ccccc2)n(-c2ccc(C(=O)N3CCN(c4ncccn4)CC3)cc2)n1 | -19% | 0% | 6.5µM* | 4%
C=CCN=c1scc(-c2ccc(F)cc2)n1/N=C/c1ccccn1 | u | -10% | u | 5%
CCOC(=O)CC(NS(=O)(=O)c1cc(-c2cc(C)no2)ccc1C)c1ccc(C)cc1 (configuration not stated) | u | 13% | x | 3%
CCCN(C(=O)c1ccco1)c1nnc(-c2cccc(C)c2)s1 | u | 24% | -1% | 10µM*
Cc1ccc(N2CCN(C3=NC(=O)/C(=C\c4cn[nH]c4-c4ccccc4)S3)CC2)cc1 | u | -10% | 1.6µM* | 0%
CCNC(=O)C1CCCN(C(=O)c2ccccc2OC(F)(F)F)CC1 (configuration not stated) | x | x | x | 0%[9.22 µM]
COc1ccc(C(=O)c2oc3ccccc3c2NC(=O)COc2c(C)cc(C)cc2C)cc1 | 2% | -1% | x | 0%
COc1ccc(NC(=O)CC2SC(N3CCOCC3)=NC2=O)cc1OC (configuration not stated) | 15µM* | -4% | 5% | 0%
COC(=O)c1sc(NC(=S)NC(=O)c2ccc(F)cc2)nc1C | x | x | -12% | x
CS(=O)(=O)c1ccc(CNC(=O)C2(C(F)(F)F)C/C(=C\Cc3ccccc3)CCCO2)cc1 (configuration not stated) | 18µM*! | 9% | x | 4%
COc1cccc(CN2CC(C(=O)N(C)C3CCOCC3)CCC2=O)c1 (configuration not stated) | 10% | -5% | 18% | -1%
CC1=CC(C)(C)N2C(=O)C3(NCCc4c3[nH]c3ccccc43)c3cc(C)cc1c32 (configuration not stated) | u | 12µM* | -9% | 3%
O=C(CN(C(=O)c1csnn1)c1cccc(Cl)c1)NCCc1ccccc1 | -6% | 1% | -12% | 0%
Cc1ccc(-c2cc(C(F)(F)F)c(C#N)c(SCCC#N)n2)o1 | 7% | -2% | 9% | 7.1µM*
CCCCOc1ccc(CN=C(N)N)cc1Cl | u | 0% | u | 0%
COc1ccc(C(=O)O/N=C(\N)Cc2ccc(Cl)c(Cl)c2)cc1OC | u | u | 18µM* | 3%[9.22 µM]
O=C(NC(NC(=S)Nc1cccc(Cl)c1)C(Cl)(Cl)Cl)OCc1ccccc1 (configuration not stated) | 16µM* | u | -13% | 3%
CC(=O)/C(=C/c1ccccc1)C(=O)Nc1ccccc1C | -10% | 12% | 19% | u
COc1ccccc1-c1cc(C(=O)N/N=C/c2ccc(C)s2)c2ccccc2n1 | u | -21% | 7.3µM* | 0%
CC(C)Oc1ccc(C(=O)Nc2nnc(SCC(=O)N3CCOCC3)s2)cc1 | 5.2µM* | -3% | u | -2%
COc1ccc(-c2ccc(C)cc2)cc1C1C2C=CCCC2(C)C(=O)N1Cc1ccccc1 (configuration not stated) | -24% | -2% | x | x
CCC1(C)Cc2c(sc3nnn(CC(=O)Nc4ccccc4C)c(=O)c23)CO1 (configuration not stated) | -9% | 0% | 10µM* | 0%
CCOC(=O)c1nnn(CC(=O)Nc2cc(C)cc(C)c2)c1C(=O)OCC | 9%[9.27 µM] | 5% | x | 0%
COc1ccc(-n2nc(C(=O)NCC(=O)N3CC(C)CC(C)C3)c3ccccc3c2=O)cc1 (configuration not stated) | -20% | -8% | 13µM* | 0%
SMILES | Nrf2 block | A549 viability | ELG1 DNA repair | Nrf2 activator
CCCCNc1nc2c(c(=O)n(Cc3ccc(Cl)cc3)c(=O)n2C)n1C | u | -14% | x | 0%
O=C(Nc1ccc2snnc2c1)Nc1cccc2ccccc12 | 16µM* | -24% | u | 1%
O=C1CCc2cc(S(=O)(=O)Nc3ccccc3-c3ccccc3)ccc2N1 | -8% | 1% | x | x
CCN(CC)C(=O)c1sc2c(c1C)c(=O)n(CCc1ccccc1)c(=O)n2Cc1ccc(C)cc1 | x | -14% | x | 3%
COC(=O)c1ccc(N2CCN(S(=O)(=O)c3ccc4ccccc4c3)CC2)c([N+](=O)[O-])c1 | u | -21% | -20% | 0%
Cc1cc(C)n(-c2cc(N3CCN(C(=O)c4cccc(F)c4)CC3)ccc2[N+](=O)[O-])n1 | -23% | -19% | 21µM* | -1%
CCN(CC)CCCNC(=O)c1nn(C)c2c1CS(=O)(=O)c1ccccc1-2 | 18µM* | -3% | x | 0%
CCCn1nc(C(=O)NNC(=O)c2cc(S(=O)(=O)NC)ccc2Br)c2ccccc2c1=O | -24% | -6% | 8.2µM* | 0%
CC(/C=N/NC(=O)c1nnn(-c2nonc2N)c1CN1CCCCC1)=C\c1ccccc1 | 5.2µM* | u | -21% | 2%
Cc1ccc(C)c(N2CCN(C(=O)Cn3cnc4onc(-c5ccc(F)cc5)c4c3=O)CC2)c1 | 21% | 5% | x | 5%
CC(=O)c1cccc(Oc2cc(NN3CCCCC3)c([N+](=O)[O-])cc2[N+](=O)[O-])c1 | u | u | -17% | 0%
CCn1cc(CN2CCCC(CNC(=O)COc3ccccc3OC)C2)c(C)n1 (configuration not stated) | 13% | 17% | 27% | -1%
Cc1ccc2cc(CCNC(=O)c3cccc([N+](=O)[O-])c3)c(=O)[nH]c2c1C | u | -16% | 18µM* | -1%
Cc1ccc(CN2C(=O)C(O)(CC(=O)c3ccc(C)cc3)c3ccccc32)cc1 (configuration not stated) | 2% | -3% | x | 11%
O=C(Cn1c(COc2ccccc2)nc2ccccc21)Nc1cc(Cl)ccc1Cl | 18µM* | u | u | -1%
O=C(NCCc1c[nH]c2ccccc12)C(=O)NCC1OCCN1S(=O)(=O)c1ccccc1 (configuration not stated) | u | 5% | -16% | 2%
COc1ccc(C2c3[nH]c4ccc(OC)cc4c3CCN2C(=O)Nc2ccccc2)cc1 (configuration not stated) | 15µM* | u | x | 0%
CN(c1ccccc1)S(=O)(=O)c1cccc(NC(=O)c2nn(C)c(=O)c3ccccc23)c1 | 23µM* | -2% | 18µM* | 2%
COc1ccccc1NC(=O)CCCc1nc(-c2ccc(OC)c(OC)c2)no1 | u | 4% | u | 0%
Cc1ccc(N=C2C(=O)Nc3ccccc32)cc1 | -12% | 0% | 21% | 3%
COc1cccc(CN(C)C(=O)C23CC4CC(CC(NC(C)=O)(C4)C2)C3)c1OC | 9% | -1% | 7% | -1%
O=C(COc1ccc(C(=O)O)cc1)Nc1cccc(C(F)(F)F)c1 | -12% | 6% | -2% | -1%
COc1ccc(C2c3cc(OC)c(OC)cc3CCN2C(=O)c2ccccc2)cc1OC (configuration not stated) | -18% | 2% | 6.5µM* | 0%
CCOc1ccccc1NC(=O)c1oc2ccccc2c1NC(=O)C1CCCO1 (configuration not stated) | -6% | 5% | 7.3µM* | 0%
CSc1ccc(S(=O)(=O)NCC(=O)OCC(=O)N2CCCC2=O)cc1[N+](=O)[O-] | -1% | 4% | 16% | 6%
Cc1cccc(C(=O)N(C(=O)c2cccc(C)c2)N(C)C)c1 | -23% | 1% | x | -2%
O=C(Nc1nonc1-c1ccc(Br)cc1)c1ccco1 | -33% | -2% | x | u
N#Cc1ccc(CSc2nnc(-c3ccccn3)n2-c2ccccc2)cc1 | -19% | 5% | -25% | 0%
Cc1ccccc1N=Cc1c(O)n(-c2nccs2)c(=O)c2ccccc12 | u | u | 21µM* | 8%
